# According to PubChem BioAssay (NCATS):
# Inconclusive results are not listed. Calls of active or inactive are those of the source. The call rests on the fitted dose curve.
# Experiments:
# [1] = qHTS drug screen for cell cycle checkpoint inhibitors in PARPi-resistant BRCA-mutant ovarian cancer cell lines. (AID 1963452); settings: PEO1/OlaR viability, CellTiter-Glo luminescence, 96 h, stronger effect = lower value
# Procedure, shortened: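 PEO1, PEO4 and PEO1/OlaR ovarian cancer cells, 600 per well, exposed 96 h at 37C to a dilution series. Viability read by CellTiter-Glo luminescence, normalized to DMSO and empty wells; activity summarized as Z-AUC.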
# [2] = qHTS for identification of novel therapeutic agents for treatment of microphthalmiaassociated transcription factor (MiT) renal cell carcinoma (RCC) (AID 1963991); settings: CellTiter-Glo, 48 h, stronger effect = lower value
# Procedure, shortened: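 Three TFE3-fusion RCC lines (UOK109, UOK124, UOK145), 500 cells/well in complete medium, were treated with MIPE 4.0 compounds for 48 hours at 37 C. Viability was by CellTiter-Glo luminescence, normalized to DMSO (100%) and empty wells (0%); curves fitted over 11 concentrations.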
# [3] = measured here: PEO1 parental Z-AUC
# [4] = TFE3-RCC UOK109 viability, measured here: UOK109 Z-AUC
# [5] = TFE3-RCC viability, measured here: UOK124 Z-AUC
# [6] = TFE3-RCC viability, measured here: UOK145 Z-AUC
SMILES,Z-AUC [1],"Z-AUC [1, 3]",Z-AUC ([1]; measured here: PEO4 Z-AUC),"z-score [2, 4]","z-score [2, 5]","z-score [2, 6]"
C[C@@H](NCc1cc2ccccc2[nH]1)c1cccc2ccccc12,0.66 (inactive),0.376,0.0374,,,
CCOC(=O)[C@@H](N)Cc1ccc(-c2cc(O[C@H](c3ccc(Cl)cc3-n3ccc(C)n3)C(F)(F)F)nc(N)n2)cc1,-0.389 (inactive),-0.62,-0.32,,,
CC(C)c1cc(C(C)C)c(CC(=O)NS(=O)(=O)Oc2c(C(C)C)cccc2C(C)C)c(C(C)C)c1,0.134 (inactive),0.546,1.13,,,
CCS(=O)(=O)Nc1ccc2[nH]c(O)c(C(=Nc3ccc(CN4CCCCC4)cc3)c3ccccc3)c2c1,-1.37 (inactive),-1.2,-1.32,,,
COC(=O)C1C2CC3c4[nH]c5cc(OC)ccc5c4CCN3CC2CC(OC(=O)c2cc(OC)c(OC)c(OC)c2)C1OC (configuration not stated),1.42 (inactive),0.441,0.416,,,
C[C@](Cc1c[nH]c2ccccc12)(NC(=O)OC1C2CC3CC(C2)CC1C3)C(=O)NC[C@H](NC(=O)CCC(=O)O)c1ccccc1 (some centres not stated),-0.246 (inactive),-0.184,-0.0323,,,
N#Cc1c(C2CCNCC2)cc(-c2c(O)cccc2OCC2CC2)nc1N,0.339 (inactive),0.598,0.733,,,
COc1cc(C[C@@H](CO)[C@H](CO)Cc2ccc(O)c(OC)c2)ccc1O,0.833 (inactive),0.526,0.516,,,
OCCNC1CCCc2c1[nH]c1ccc(-c3ccccc3)cc21 (configuration not stated),-0.486 (inactive),-0.384,0.0631,,,
CCOc1cc2c(c(F)c1OCC)C(=N)N(CC(=O)c1cc(N3CCOCC3)c(OC)c(C(C)(C)C)c1)C2,-0.189 (inactive),0.331,0.119,,,
CCCc1nc(C(C)(C)O)c(C(=O)O)n1Cc1ccc(-c2ccccc2-c2nn[nH]n2)cc1,0.227 (inactive),0.788,1.03,1.09,0.526,0.646
Nc1ccc(C(=O)Nc2cccc(-c3nc(N4CCOCC4)c4oc5ncccc5c4n3)c2)cn1,0.0788 (inactive),-0.164,0.731,,,
c1cc(N[C@@H]2CCNC2)nc(-c2cnc3ccc(-c4cn[nH]c4)cn23)c1,-1.39 (inactive),-0.698,-0.866,,,
CCCNS(=O)(=O)Nc1ncnc(OCCOc2ncc(Br)cn2)c1-c1ccc(Br)cc1,0.736 (inactive),0.726,1.05,1.06,1.04,0.601
Oc1ccc(-c2ccc(-c3cc(Nc4cccc(CNC5CC5)c4)n[nH]3)cc2)c(O)c1,-0.35 (inactive),0.119,0.0871,,,
C#Cc1cccc(Nc2ncnc3cc(OCCOC)c(OCCO)cc23)c1,0.364 (inactive),0.383,0.173,,,
NC(=O)Nc1cc(-c2ccc(CN3CCOCC3)cc2)sc1C(N)=O,0.59 (inactive),0.476,0.41,,,
CCNC(=O)c1cc2c(-c3cc(OCCN4CCCC4)c(Cl)cc3Cl)nc(N)nc2s1,-0.792 (inactive),-0.714,-0.886,,,
COc1ccc(S(=O)(=O)Nc2cc(-c3c(O)ccc4ccccc34)c(O)c3ccccc23)cc1,0.502 (inactive),0.417,0.118,,,
COc1cc(O)c2c(c1)C1OC1C[C@H](O)[C@H](O)C(=O)C=CC[C@H](C)OC2=O (some centres not stated),0.145 (inactive),-0.101,-0.574,,,
CN(C)c1ccc2cc(C(=O)N[C@@H](CCCN=C(N)CCl)C(=O)NCc3ccccc3)ccc2c1,1.15 (inactive),0.744,1.03,,,
CCCCCCCCCCCCc1ccc(S(=O)(=O)Nc2nncs2)cc1,-0.392 (inactive),0.179,0.202,1.37,2.17,1.03
OC[C@H]1OC(O)C[C@@H](O)[C@H]1O (some centres not stated),-0.67 (inactive),-0.645,-0.88,1.34,0.406,-0.0329
NC(=O)Nc1sc(-c2ccc(F)cc2)cc1C(N)=O,-1.29 (inactive),-1.13,-1.05,,,
C[C@@H]1C(=O)O[C@H]2CC34[C@H]5C[C@@H](C(C)(C)C)C36[C@H](OC(=O)[C@@H]6O)O[C@@]4(C(=O)O5)[C@]21O (some centres not stated),0.793 (inactive),0.5,0.284,,,
C[C@@H]1CC[C@@]2(OC1)OC1CC3C4CC=C5CC(O)CCC5(C)C4CCC3(C)C1[C@@H]2C (some centres not stated),0.426 (inactive),0.314,0.526,,,
CN1CCc2c(c3ccccc3n2Cc2ccc(C(=O)NO)cc2)C1,-0.848 (inactive),-0.74,-1.03,,,
CNC(=O)Nc1ccc(-c2nc(N3CC4CCC(C3)O4)c3cnn(C4CCC5(CC4)OCCO5)c3n2)cc1,-0.248 (inactive),-0.236,-1.02,,,
Cc1cncc2cccc(S(=O)(=O)N3CCCN(C(=O)CN)C[C@@H]3C)c12,-0.369 (inactive),-0.0744,-0.172,1.38,0.196,0.7
